PubChem BioAssay
A number with no mark means an inactive call. For some assays here: Results with a measured potency or affinity are listed apart. Calls of active or inactive are those of the source. Unless noted, how the calls were made is not given here.

How the values were obtained:
[1] = antimalarial activity against Dd2 strain (AID 2302;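 active means growth inhibition above 50% at the single 2 µM test dose, taken to imply half-maximal potency below 2 µM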;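 further: 0% = DMSO untreated growth and 100% = chloroquine plus artemisinin killed control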); conditions: P. falciparum Dd2 in RBCs, LDH growth readout, 72 h; at 2 µM; hits give high values
[2] = HepG2 cytotoxicity, primary screen, cytotoxicity control for P. falciparum antimalarial project, cell-based, ATP luminescence (AID 2303;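 active means inhibition above 50%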;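 further: 0% = DMSO wells and 100% = digitonin-killed cells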); conditions: HepG2 viability, 24-48 h, at 10 µM, hits give high values
[3] = target: L-lactate dehydrogenase (Plasmodium falciparum (isolate CDC / Honduras)) (UniProt Q27743); test: PfLDH activity inhibition – cell lysate, 3D7 strain, counter-screen for P. falciparum growth inhibition project (AID 2304);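 further: 0% = vehicle and 100% = reference inhibitor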; conditions: P. falciparum 3D7 crude extract, LDH APAD/NBT absorbance; at 2 µM; hits give high values
Sequence of L-lactate dehydrogenase (Plasmodium falciparum (isolate CDC / Honduras)) (Q27743 whole entry, looked up): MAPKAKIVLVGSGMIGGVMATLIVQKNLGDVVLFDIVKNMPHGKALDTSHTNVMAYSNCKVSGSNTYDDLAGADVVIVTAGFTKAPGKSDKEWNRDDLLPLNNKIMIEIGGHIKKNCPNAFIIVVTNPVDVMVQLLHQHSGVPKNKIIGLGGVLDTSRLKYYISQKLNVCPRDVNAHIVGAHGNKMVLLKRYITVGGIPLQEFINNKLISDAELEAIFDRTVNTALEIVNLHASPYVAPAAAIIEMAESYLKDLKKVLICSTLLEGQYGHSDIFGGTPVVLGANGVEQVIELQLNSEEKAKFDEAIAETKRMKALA

[4] = inhibition of 3D7 malaria parasite growth – strain 3D7 (AID 2306);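 further: 0% = DMSO wells and 100% = chloroquine plus artemisinin control wells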; conditions: P. falciparum 3D7 erythrocytic growth, LDH absorbance, 72 h; at 2 µM; hits give high values
[5] = target: Calcium-dependent protein kinase 1 (Plasmodium falciparum (isolate 3D7)) (UniProt P62344); test: PfCDPK1 kinase inhibitors, biochemical, TCAMS library (AID 1159585; cut-off not given, nearly all actives have IC50 up to about 0.98 µM;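 further: inhibitors leave more ATP so luminescence rises with inhibition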); conditions: recombinant PfCDPK1, Kinase-Glo ATP depletion luminescence
Sequence of Calcium-dependent protein kinase 1 (Plasmodium falciparum (isolate 3D7)) (P62344 whole entry, looked up): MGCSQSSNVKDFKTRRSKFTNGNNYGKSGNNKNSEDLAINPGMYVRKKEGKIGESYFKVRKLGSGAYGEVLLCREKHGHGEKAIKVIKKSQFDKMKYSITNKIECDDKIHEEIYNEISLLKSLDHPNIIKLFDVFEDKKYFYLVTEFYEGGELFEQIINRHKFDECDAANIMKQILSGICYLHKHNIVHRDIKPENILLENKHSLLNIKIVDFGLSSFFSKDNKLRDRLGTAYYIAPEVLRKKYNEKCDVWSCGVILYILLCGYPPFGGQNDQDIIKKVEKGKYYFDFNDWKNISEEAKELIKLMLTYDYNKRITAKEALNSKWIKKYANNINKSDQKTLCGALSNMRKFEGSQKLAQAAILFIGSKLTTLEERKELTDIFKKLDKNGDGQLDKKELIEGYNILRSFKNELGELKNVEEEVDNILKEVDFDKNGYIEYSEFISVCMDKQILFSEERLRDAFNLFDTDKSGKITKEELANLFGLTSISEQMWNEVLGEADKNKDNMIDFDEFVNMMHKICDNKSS

[6] = target: Plasmodium falciparum protein kinase 6 (PK6, PF3D7_1337100) (UniProt Q8IDW1); test: PfPK6 kinase inhibitors, biochemical, TCAMS library (AID 1159586); conditions: recombinant PfPK6, Kinase-Glo ATP depletion luminescence
Sequence of Plasmodium falciparum protein kinase 6 (PK6, PF3D7_1337100) (Q8IDW1 1-305): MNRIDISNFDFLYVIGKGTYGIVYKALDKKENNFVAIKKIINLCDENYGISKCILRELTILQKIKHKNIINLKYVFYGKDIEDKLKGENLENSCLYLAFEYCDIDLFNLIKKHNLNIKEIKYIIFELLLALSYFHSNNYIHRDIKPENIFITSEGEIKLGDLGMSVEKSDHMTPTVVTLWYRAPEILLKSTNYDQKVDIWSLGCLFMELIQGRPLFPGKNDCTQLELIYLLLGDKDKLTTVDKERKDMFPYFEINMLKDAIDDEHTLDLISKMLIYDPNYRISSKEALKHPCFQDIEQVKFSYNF

[7] = target: Protein kinase 7 (PK7), Plasmodium falciparum 3D7 (PF3D7_0213400) (UniProt Q7YTF7); test: inhibition of Plasmodium PK7 catalytic activity – biochemical, TCAMS antimalarial set, Kinase-Glo luminescence (AID 1159587); conditions: recombinant PfPK7, Kinase-Glo ATP depletion luminescence
Sequence of Protein kinase 7 (PK7), Plasmodium falciparum 3D7 (PF3D7_0213400) (Q7YTF7 1-343): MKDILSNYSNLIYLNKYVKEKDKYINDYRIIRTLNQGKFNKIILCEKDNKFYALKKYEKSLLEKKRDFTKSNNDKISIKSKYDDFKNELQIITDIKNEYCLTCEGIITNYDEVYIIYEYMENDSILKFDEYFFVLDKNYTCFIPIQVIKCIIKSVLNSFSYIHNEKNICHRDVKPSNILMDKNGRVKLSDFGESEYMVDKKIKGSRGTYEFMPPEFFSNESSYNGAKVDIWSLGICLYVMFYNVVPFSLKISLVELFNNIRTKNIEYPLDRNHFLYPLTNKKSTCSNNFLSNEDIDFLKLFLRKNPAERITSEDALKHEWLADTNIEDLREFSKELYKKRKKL

[8] = target: Calcium-dependent protein kinase 4 (Plasmodium falciparum (isolate 3D7)) (UniProt Q8IBS5); test: PfCDPK4 kinase inhibitors, biochemical, TCAMS library (AID 1159588; cut-off not given, nearly all actives have IC50 up to about 0.91 µM); conditions: recombinant PfCDPK4, Kinase-Glo ATP depletion luminescence
Sequence of Calcium-dependent protein kinase 4 (Plasmodium falciparum (isolate 3D7)) (Q8IBS5 whole entry, looked up): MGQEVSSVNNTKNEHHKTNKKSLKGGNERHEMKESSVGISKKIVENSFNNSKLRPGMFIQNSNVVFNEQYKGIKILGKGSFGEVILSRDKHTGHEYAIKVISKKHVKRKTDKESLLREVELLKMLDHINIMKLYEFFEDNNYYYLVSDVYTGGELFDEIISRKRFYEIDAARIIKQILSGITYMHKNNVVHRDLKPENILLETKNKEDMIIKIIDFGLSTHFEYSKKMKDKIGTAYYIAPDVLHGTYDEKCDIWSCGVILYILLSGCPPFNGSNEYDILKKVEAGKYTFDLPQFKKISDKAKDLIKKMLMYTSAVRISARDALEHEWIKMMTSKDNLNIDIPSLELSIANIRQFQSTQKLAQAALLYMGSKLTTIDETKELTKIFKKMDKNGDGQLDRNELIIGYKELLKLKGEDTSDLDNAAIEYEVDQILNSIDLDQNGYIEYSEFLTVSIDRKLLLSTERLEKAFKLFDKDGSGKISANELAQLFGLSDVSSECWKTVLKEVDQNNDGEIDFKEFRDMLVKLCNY

| Structure (SMILES) | growth inhibition [1] | inhibition [2] | inhibition [3] [%] | growth inhibition [4] | outcome [5] | outcome [6] | outcome [7] | outcome [8] |
| --- | --- | --- | --- | --- | --- | --- | --- | --- |
| O=C(Nc1cc(Cl)cc(Cl)c1)c1cnn(-c2ccc(F)cc2)c1C1CCNCC1 | -1% | 13% | -2 | 90% (active) | inactive | inactive | inactive | inactive |
| Oc1ccc(CCNc2nc(NCc3cccc(-c4cc(C(F)(F)F)ccc4Cl)c3)nc(N3CCNCC3)n2)cc1 | 8% | 33% | 0 | 90% (active) | inactive | inactive | inactive | inactive |
| COc1ccc2nccc([C@@H](O)CN3CCC(NCc4cnc5snnc5c4)C(F)C3)c2c1 (stereo not given in full) | 88% (active) | 13% | 2 | 83% (active) | inactive | inactive | inactive | inactive |
| O=[N+]([O-])c1cccc(-n2nc(NCc3ccc(Cl)cc3)nc2-c2ccc(F)c(C(F)(F)F)c2)c1 | 93% (active) | 6% | -3 | 98% (active) | inactive | inactive | inactive | inactive |
| COc1ccc(Br)cc1/C=C/C(=O)Nc1ccc(C2CCN(C)CC2)cc1 | 61% (active) | 11% | -3 | 101% (active) | inactive | inactive | inactive | inactive |
| Nc1nc(N)c2c(ccc3c2ncn3Cc2ccccc2)n1 | 96% (active) | 71% (active) | 4 | 96% (active) | inactive | inactive | inactive | inactive |
| COc1ccc2ncc(F)c(NC(=O)C3CCC(NCc4cc5c(F)cccc5[nH]4)CC3)c2n1 (stereo not given) | 29% | 39% | -1 | 91% (active) | inactive | inactive | inactive | inactive |
| COc1ccc(Nc2ccnc3cc4ccccc4cc23)cc1 | 73% (active) | 32% | 3 | 101% (active) | inactive | inactive | inactive | inactive |
| CCCC(C)NC[C@@H](O)[C@H](Cc1ccccc1)NC(=O)c1cc(NCC)cc(N2CCCCS2(=O)=O)c1 (stereo not given in full) | 98% (active) | -4% | -2 | 101% (active) | inactive | inactive | inactive | inactive |
| Cc1ccc(N)cc1-c1nc(NC2CC(C)(C)NC(C)(C)C2)nc2c1ccc(=O)n2-c1c(F)cccc1F | 1% | 0% | -5 | 98% (active) | inactive | inactive | inactive | inactive |
| O=C(NCCN1CCCC1)N1CCCN(c2ncnc3cc(-c4ccc(F)cc4)sc23)CC1 | 19% | 5% | 5 | 81% (active) | inactive | inactive | inactive | inactive |
| CC1(C)N=C(N)N=C(N)N1c1ccc(Oc2ccccc2)cc1 | 3% | 13% | -6 | 98% (active) | inactive | inactive | inactive | inactive |
| CN(C)C(=O)CC(=O)NCc1cccc(Cl)c1 | 3% | 4% | 3 | 99% (active) | inactive | inactive | inactive | inactive |
| CC(C)CCNCC(O)Cn1c2ccc(Cl)cc2c2cc(Cl)ccc21 (stereo not given) | 99% (active) | 36% | 3 | 99% (active) | inactive | inactive | inactive | inactive |
| Cn1c(-c2ccccc2)cc2c3c(N)nc(N)nc3ccc21 | 30% | 27% | -2 | 100% (active) | inactive | inactive | inactive | inactive |
| O=c1cc(NCCCNCc2cccc(OC(F)(F)F)c2)[nH]c2ccccc12 | 72% (active) | -4% | -1 | 97% (active) | inactive | inactive | inactive | inactive |
| COc1cc(/C=C/C(=O)NCC(CCNc2cc(=O)c3ccccc3[nH]2)NCc2cc(Br)cc(Br)c2)cc(OC)c1 (stereo not given) | 28% | -11% | -4 | 90% (active) | inactive | inactive | inactive | inactive |
| N#Cc1ccc2c(c1)CN(CCC1CCC(NC(=O)c3cc4cc(OC(F)(F)F)ccc4[nH]3)CC1)CC2 (stereo not given) | 19% | 4% | 4 | 101% (active) | inactive | inactive | inactive | inactive |
| O=C(Nc1ccc(N2CCN(Cc3ccccc3)CC2)cc1)c1cccs1 | 86% (active) | -1% | 2 | 87% (active) | inactive | inactive | inactive | inactive |
| O=C(NNC(=O)c1ccc(CCN2CCC(c3nc(COCC(F)(F)F)c(-c4ccc(F)cc4)o3)CC2)cc1)Nc1ccc(Oc2ccccc2)cc1 | 89% (active) | 38% | 4 | 102% (active) | inactive | inactive | inactive | inactive |

| Structure (SMILES) | growth inhibition [1] | inhibition [2] | inhibition [3] [%] | growth inhibition [4] | outcome [5] | outcome [6] | outcome [7] | outcome [8] |
| --- | --- | --- | --- | --- | --- | --- | --- | --- |
| CCn1cc(C=C2Oc3c(ccc(O)c3CN3CCCCC3C)C2=O)c2ccccc21 (stereo not given) | 80% (active) | -6% | 6 | 94% (active) | inactive | inactive | inactive | inactive |
| O=C(Nc1ccc(Cl)cc1)Nc1ccc(-c2cccc(-c3nc4ccc(F)cc4[nH]3)c2)cc1 | 96% (active) | 74% (active) | -1 | 101% (active) | inactive | inactive | inactive | inactive |
| CC(C)(C)NCCN(Cc1ccc(-c2ccc(C(F)(F)F)cc2)cc1)C(=O)Cn1c(CCc2cccc(F)c2F)nc(=O)c2c1CCC2 | 48% | 6% | 6 | 95% (active) | inactive | inactive | inactive | inactive |
| Nc1cc(C=Cc2ccc([N+](=O)[O-])s2)nc2ccccc12 | 48% | 89% (active) | -7 | 98% (active) | inactive | inactive | inactive | inactive |
| O=C(/C=C/c1ccc(CNCCN2CCOCC2)cc1)NCCc1ccccc1 | 3% | 9% | -2 | 94% (active) | inactive | inactive | inactive | inactive |
| c1cc2nc(CCCc3nc4ccc(C5=N[C@H]6CCCC[C@H]6N5)cc4[nH]3)[nH]c2cc1C1=N[C@@H]2CCCC[C@@H]2N1 | 84% (active) | 10% | -2 | 85% (active) | inactive | inactive | inactive | inactive |
| CN(CCc1ccccc1)c1ncc(-c2ccccc2CNCc2ccccc2O)cn1 | 94% (active) | 10% | -2 | 99% (active) | inactive | inactive | inactive | inactive |
| CN(C)Cc1ccc(-c2ccc(NC(=O)c3ccc4c(=O)n(Cc5ccccc5)cnc4c3)cc2)cc1 | 39% | 94% (active) | -2 | 100% (active) | inactive | inactive | inactive | inactive |
| Fc1ccc2nc(-c3ccc(-c4ccc(CNCCN5CCNCC5)cc4)s3)[nH]c2c1 | 2% | 24% | -1 | 96% (active) | inactive | inactive | inactive | inactive |
| Cc1cccc2[nH]c(-c3ccc(-c4cccc(NC(=O)c5cncn5C)c4)cc3)nc12 | 1% | 2% | 2 | 100% (active) | inactive | inactive | inactive | inactive |
| O=C(CSc1nc2ccc([N+](=O)[O-])cc2s1)Nc1ccccc1-c1ccccc1 | 49% | -1% | 0 | 80% (active) | inactive | inactive | inactive | inactive |
| CCc1cc(Br)c2c(c1)C(NCCCNc1cc(=O)c3ccccc3[nH]1)CCN2 (stereo not given) | 20% | 13% | -1 | 94% (active) | inactive | inactive | inactive | inactive |
| CN1CCCC(CN2CCN(Cc3cccc(-c4cccc(-c5nc6ccccc6[nH]5)c4)c3)CC2)C1 (stereo not given) | 99% (active) | 45% | -8 | 100% (active) | inactive | inactive | inactive | inactive |
| O=C(Nc1cccc(C(F)(F)F)c1)c1ccc(S(=O)(=O)NC2CCN(CC3CCCCC3)CC2)cc1 | -3% | 25% | 0 | 83% (active) | inactive | inactive | inactive | inactive |
| COc1cccc(NC(=O)Cn2c(C)c(C(=O)C(F)(F)F)c3ccccc32)c1 | 94% (active) | 2% | -5 | 97% (active) | inactive | inactive | inactive | inactive |
| COc1ccc(Cl)cc1C(=O)Nc1ccc(-c2nc3ccccc3[nH]2)cc1 | 39% | 42% | -7 | 92% (active) | inactive | inactive | inactive | inactive |
| N#Cc1ccc(N(CCOc2ccc(Cl)cc2)Cc2ccccc2C(F)(F)F)cc1C(F)(F)F | 64% (active) | 3% | 2 | 91% (active) | inactive | inactive | inactive | inactive |
| Cc1ccc(C(=O)N2CCN(Cc3nccs3)CC2)cc1 | -2% | -6% | 0 | 86% (active) | inactive | inactive | inactive | inactive |
| O=C(/C=C/c1ccc(Cl)c(Cl)c1)NCCCCCN1CCCN(C(=O)Nc2cc(F)cc(F)c2)CC1 | 1% | 4% | 0 | 94% (active) | inactive | inactive | inactive | inactive |
| N=C(N)CCN(Cc1ccc(Cl)cc1)c1ccc(Cl)cc1 | 92% (active) | 22% | 5 | 96% (active) | inactive | inactive | inactive | inactive |
